Records with an inconclusive call do not appear. Activity calls are given as the source filed them. Calls come from the whole dose curve; as a rule, active = well fitted curve in the direction sought with a large enough effect; inconclusive = small, poorly fitted or top-dose-only effect, or another doubt; inactive = no such curve, though single readings can be large; an effect the other way counts as inactive or inconclusive.
What was measured:
[1] = qHTS of pediatric cancer cell lines to identify multiple opportunities for drug repurposing: Primary screen for A673 cells (AID 1347092); note: % is set by controls: 0 for no effect and ±100 for the full control effect; nearly all actives have a fitted effect of over 45% in size
Method in brief: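 A673 cells (500-1,000 cells/well in growth media) were pre-incubated 5 h at 37 degrees C, then exposed to compounds for 48 h. Viability was read as CellTiter-Glo luminescence; concentration-response curves came directly from the primary screen.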

[2] = qHTS of pediatric cancer cell lines to identify multiple opportunities for drug repurposing: Primary screen for SK-N-MC cells (AID 1347093);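 note: series mostly up to about 46 µM; plate controls were DMSO neutral control for no effect and bortezomib for full effect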
Method in brief: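 Metabolically active cells were quantified by ATP-dependent luminescence (CellTiter-Glo, 15 min at room temperature) following 48 h treatment. Cells had been plated at 500-1,000 per well and settled for 5 h beforehand.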

[3] = qHTS of pediatric cancer cell lines to identify multiple opportunities for drug repurposing: Primary screen for BT-37 cells (AID 1347094);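 note: series mostly up to about 57 µM; plate controls were DMSO for no effect and bortezomib for full effect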
Method in brief: (§1)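 Cells plated at 500-1,000/well in growth medium, compounds added after 5 h. MIPE tested at 11 points (from 0.78 nM), NPC at 8 points (from 0.59 nM). CellTiter-Glo luminescence after 48 h; concentration-response curves from primary screen.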

[4] = qHTS of pediatric cancer cell lines to identify multiple opportunities for drug repurposing: Primary screen for NB-EBc1 cells (AID 1347095);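 note: plate controls were DMSO neutral control for no effect and bortezomib for full effect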
Method in brief: as §1

[5] = qHTS of pediatric cancer cell lines to identify multiple opportunities for drug repurposing: Primary screen for U-2 OS cells (AID 1347096);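 note: plate controls were DMSO wells for no effect and bortezomib positive control wells for full effect; nearly all actives have a fitted effect of over 50% in size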
Method in brief: (§2)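 Cells (500-1,000/well) rested 5 h, then received compounds for 48 h; metabolically active cells were measured by CellTiter-Glo luminescence. Final concentrations spanned up to 46 µM (MIPE, 11-point) or 0.59 nM-46 µM (NPC, 8-point) in primary screens, 11-point in follow-ups.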

[6] = qHTS of pediatric cancer cell lines to identify multiple opportunities for drug repurposing: Primary screen for Saos-2 cells (AID 1347097); note: % is set by controls: 0 for no effect and ±100 for the full control effect; nearly all actives have a fitted effect of over 40% in size
Method in brief: as §1

[7] = qHTS of pediatric cancer cell lines to identify multiple opportunities for drug repurposing: Primary screen for SK-N-SH cells (AID 1347098);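 note: DMSO served as neutral control and bortezomib at 2.3 µM as positive control; % is set by controls: 0 for no effect and ±100 for the full control effect; nearly all actives have a fitted effect of over 65% in size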
Method in brief: as §2

[8] = qHTS of pediatric cancer cell lines to identify multiple opportunities for drug repurposing: Primary screen for NB1643 cells (AID 1347099);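 note: plate controls were DMSO neutral control for no effect and bortezomib positive control for full effect; nearly all actives have a fitted effect of over 50% in size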
Method in brief: as §1

[9] = qHTS of pediatric cancer cell lines to identify multiple opportunities for drug repurposing: Primary screen for LAN-5 cells (AID 1347100);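 note: plate controls were DMSO neutral control for no effect and bortezomib positive control for full effect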
Method in brief: as §2

[10] = qHTS of pediatric cancer cell lines to identify multiple opportunities for drug repurposing: Primary screen for BT-12 cells (AID 1347101);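 note: plate controls were DMSO for no effect and bortezomib positive control for full effect; nearly all actives have a fitted effect of over 25% in size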
Method in brief: as §2

OCC(O)CN1CCN(c2ccccc2)CC1 (stereo not given)
inactive: Potency [1] | Potency [2] | Potency [3] | Potency [4] | Potency [5] | Potency [6] | Potency [7] | Potency [8] | Potency [9] | Potency [10]

C[C@@H]1CCN(C(=O)[C@H](CCCN=C(N)N)NS(=O)(=O)c2cccc3c2NC[C@H](C)C3)[C@@H](C(=O)O)C1
inactive: Potency [1] | Potency [2] | Potency [3] | Potency [4] | Potency [5] | Potency [6] | Potency [7] | Potency [8] | Potency [9] | Potency [10]

Cn1c(=O)c2c(ncn2CC2OCCO2)n(C)c1=O
inactive: Potency [1] | Potency [2] | Potency [3] | Potency [4] | Potency [5] | Potency [6] | Potency [7] | Potency [8] | Potency [9] | Potency [10]

NCCNCCNCCNCCN
inactive: activity change, negative = cytotoxic [1] 0.711% [at 9.22 µM] | activity change, negative = cytotoxic [2] -17.1% [at 9.22 µM] | activity change, negative = cytotoxic [3] 7.77% [at 11.5 µM] | activity change, negative = cytotoxic [4] 2.04% [at 9.22 µM] | activity change, negative = cytotoxic [5] -3.22% [at 9.22 µM] | activity change, negative = cytotoxic [6] -19.8% [at 9.22 µM] | activity change, negative = cytotoxic [7] -8.89% [at 11.4 µM] | activity change, negative = cytotoxic [8] 0.713% [at 9.22 µM] | activity change, negative = cytotoxic [9] -15.5% [at 9.22 µM] | activity change, negative = cytotoxic [10] 0.69% [at 11.5 µM]

C[C@H]1O[C@H](O[C@H]2[C@H](O)[C@@H](O)[C@@H](O[C@H]3[C@H](O)[C@@H](O)[C@H](O)O[C@@H]3CO)O[C@@H]2CO)[C@H](O)[C@@H](O)[C@@H]1N[C@H]1C=C(CO)[C@@H](O)[C@H](O)[C@H]1O
inactive: Potency [1] | Potency [2] | Potency [3] | Potency [4] | Potency [5] | Potency [6] | Potency [7] | Potency [8] | Potency [9] | Potency [10]

C[C@@H]1CC[C@@]2(OC1)O[C@H]1C[C@H]3[C@@H]4CC[C@H]5C[C@@H](O)CC[C@]5(C)[C@H]4CC(=O)[C@]3(C)[C@H]1[C@@H]2C
inactive: activity change, negative = cytotoxic [1] 9.64% [at 4.84 µM] | activity change, negative = cytotoxic [2] 6.15% [at 4.84 µM] | activity change, negative = cytotoxic [3] 3.33% [at 6.03 µM] | activity change, negative = cytotoxic [4] 21.8% [at 4.84 µM] | activity change, negative = cytotoxic [5] 8.89% [at 4.84 µM] | activity change, negative = cytotoxic [6] -14.3% [at 4.84 µM] | activity change, negative = cytotoxic [7] -10.6% [at 6 µM] | activity change, negative = cytotoxic [8] 31.5% [at 4.84 µM] | activity change, negative = cytotoxic [9] -6.9% [at 4.84 µM] | activity change, negative = cytotoxic [10] 6.34% [at 6.03 µM]

CC(C)(C(=O)O)c1ccc(C(O)CCCN2CCC(C(O)(c3ccccc3)c3ccccc3)CC2)cc1 (stereo not given)
inactive: Potency [1] | Potency [2] | Potency [3] | Potency [4] | Potency [5] | Potency [6] | Potency [7] | Potency [8] | Potency [9] | Potency [10]

C#CCN(C)Cc1ccccc1
inactive: Potency [1] | Potency [2] | Potency [3] | Potency [4] | Potency [5] | Potency [6] | Potency [7] | Potency [8] | Potency [9] | Potency [10]

O=C(O)c1ccccc1-c1ccc(C(F)(F)F)cc1
inactive: Potency [1] | Potency [2] | Potency [3] | Potency [4] | Potency [5] | Potency [6] | Potency [7] | Potency [8] | Potency [9] | Potency [10]

O=Cc1ccccc1C=O
inactive: Potency [1] | Potency [2] | Potency [3] | Potency [4] | Potency [5] | Potency [6] | Potency [7] | Potency [8] | Potency [9] | Potency [10]

C[C@@H]1CN(c2c(F)c(F)c3c(=O)c(C(=O)O)cn(C4CC4)c3c2F)C[C@H](C)N1
inactive: Potency [1] | Potency [2] | Potency [3] | Potency [4] | Potency [5] | Potency [6] | Potency [7] | Potency [8] | Potency [9] | Potency [10]

Nc1ccc(S(=O)(=O)Nc2ccccc2)cc1
inactive: Potency [1] | Potency [2] | Potency [3] | Potency [4] | Potency [5] | Potency [6] | Potency [7] | Potency [8] | Potency [9] | Potency [10]

CN(C)CC[C@@H](c1ccc(Cl)cc1)c1ccccn1
inactive: Potency [1] | Potency [2] | Potency [3] | Potency [4] | Potency [5] | Potency [6] | Potency [7] | Potency [8] | Potency [9] | Potency [10]

CN1CCOC(c2ccccc2)c2ccccc2C1 (stereo not given)
inactive: Potency [1] | Potency [2] | Potency [3] | Potency [4] | Potency [5] | Potency [6] | Potency [7] | Potency [8] | Potency [9] | Potency [10]

CN1[C@@H]2CC(OC(=O)[C@H](CO)c3ccccc3)C[C@H]1[C@@H]1O[C@@H]12 (stereo not given in full)
inactive: Potency [1] | Potency [2] | Potency [3] | Potency [4] | Potency [5] | Potency [6] | Potency [7] | Potency [8] | Potency [9] | Potency [10]

CCOC(=O)[C@H](CCc1ccccc1)N[C@@H](C)C(=O)N1C(=O)N(C)C[C@H]1C(=O)O
inactive: Potency [1] | Potency [2] | Potency [3] | Potency [4] | Potency [5] | Potency [6] | Potency [7] | Potency [8] | Potency [9] | Potency [10]

[O-][n+]1cccc(CO)c1
inactive: Potency [1] | Potency [2] | Potency [3] | Potency [4] | Potency [5] | Potency [6] | Potency [7] | Potency [8] | Potency [9] | Potency [10]

Nc1ccc(S(=O)(=O)NC(=O)c2ccccc2)cc1
inactive: Potency [1] | Potency [2] | Potency [3] | Potency [4] | Potency [5] | Potency [6] | Potency [7] | Potency [8] | Potency [9] | Potency [10]

CC1=C(C/C=C(\C)CCC[C@H](C)CCC[C@H](C)CCCC(C)C)C(=O)c2ccccc2C1=O
inactive: Potency [1] | Potency [2] | Potency [3] | Potency [4] | Potency [5] | Potency [6] | Potency [7] | Potency [8] | Potency [9] | Potency [10]

CC[C@@]1(c2ccccc2)NC(=O)N(C)C1=O
inactive: Potency [1] | Potency [2] | Potency [3] | Potency [4] | Potency [5] | Potency [6] | Potency [7] | Potency [8] | Potency [9] | Potency [10]

O=c1cc[nH]c(=O)[nH]1
inactive: Potency [1] | Potency [2] | Potency [3] | Potency [4] | Potency [5] | Potency [6] | Potency [7] | Potency [8] | Potency [9] | Potency [10]

From PubChem BioAssay (NCATS)
